Drawing on PubChem BioAssay (Tox21), this text covers Potency, outcome and max activation for seven molecules.

Structures are written as SMILES. “And” between values parts separate entries of the source, which are not always exact repeats. Identical values can stand only once. Records with an inconclusive call do not appear. Where a structure was tested more than once in an assay, its records may differ in their call. The source made the active and inactive calls. Unless noted, calls follow the shape of the dose curve; as a rule, active = well fitted curve in the direction sought with a large enough effect in the repeat runs; inconclusive = weak or mixed curves; inactive = no such curve, though single readings can be large; an effect the other way counts as inactive or inconclusive.

In experiment [1] the target is Progesterone receptor (Homo sapiens) (UniProt P06401). The experiment can be described thus: qHTS assay to identify small molecule agonists of the progesterone receptor (PR) signaling pathway (AID 1346784; calls by dose curve; also: nearly all actives have a fitted effect of over 30% in size). In a few lines: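 Agonist mode, quantitative HTS format in a HEK 293T line expressing a UAS-controlled beta-lactamase reporter; 16 hr compound exposure at 37C in 2% charcoal-stripped FBS, then LiveBLAzer B/G FRET fluorescence.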
(In general: qHTS replaces the single test concentration by a dilution series.)

Experiment [2] shares this target. In words: qHTS assay to identify small molecule antagonists of the progesterone receptor (PR) signaling pathway (AID 1346795; active = well fitted inhibition curve with a large enough effect in the signal ratio in the repeat runs, not every such curve was filed as active; the % refers to the signal ratio). The essentials:
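HEK293T PR-UAS-bla reporter cells in charcoal-stripped serum (2%) received compound after a 6 hr settling period, followed by R5020 agonist at 1 nM final; 16 hr incubation preceded the FRET substrate step and fluorescence measurement.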

The nature of experiment [3]: qHTS assay to identify small molecule agonists of the progesterone receptor (PR) signaling pathway - cell viability counter screen (AID 1346799; calls by dose curve; also: nearly all actives have a fitted effect of over 45% in size; also: potency is read from the fitted curve at half-maximal effect). The essentials:
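Counter screen for cytotoxicity: compound-treated PR-UAS-bla HEK293T cells (16 hr, 37C, 5% CO2) were assayed with CellTiter-Glo, luminescence measured after 30 min at room temperature.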

Experiment [4] in a line: qHTS assay to identify small molecule antagonists of the TGF-beta/Smad signaling pathway - cell viability counter screen (AID 1346824). Also: nearly all actives have a fitted effect of over 50% in size. In a few lines:
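Cytotoxicity counter-screen run in the same wells as the beta-lactamase Smad reporter read: CellTiter-Glo luminescence after 30 min at room temperature. HEK 293T SBE-bla cells had 5 hr compound exposure at 37 C with TGF-beta1 (0.25 ng/mL stock).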

The nature of experiment [5]: qHTS assay to identify small molecule agonists of the TGF-beta/Smad signaling pathway - cell viability counter screen (AID 1346829). Also: top concentration of the series differs between compounds; nearly all actives have a fitted effect of over 45% in size. In a few lines: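 HEK 293T SBE-bla line, 5 hr compound exposure at 37 C, multiplexed CellTiter-Glo viability read by luminescence.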
A short description of experiment [6]: qHTS assay to identify small molecule agonists of the TGF-beta/Smad signaling pathway (AID 1346859; active = well fitted activation curve with a large enough effect in the signal ratio in the repeat runs, not every such curve was filed as active; the % refers to the signal ratio; also: series mostly up to about 77 µM). The essentials:
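Smad-responsive beta-lactamase reporter cells (HEK 293T) received compounds from DMSO stocks after overnight attachment, were incubated 5 hr, then treated 2 hr with FRET substrate before dual-emission fluorescence measurement (405 nm excitation).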

Experiment [7] addresses Thyrotropin-releasing hormone receptor (Homo sapiens) (UniProt P34981). In words: qHTS assay to identify small molecule antagonists of the thyrotropin-releasing hormone receptor (TRHR) signaling pathway (AID 1346877; active = well fitted inhibition curve with a large enough effect in the repeat runs, not every such curve was filed as active; also: series mostly up to about 51 µM). In a few lines: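 Cells (TRHR-HEK293) are plated and kept 18 h at 37 °C/5% CO2. A calcium-sensitive dye is added for 2 h, compound follows for 5 min at room temperature, and TRH is then given at 1 nM final.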

Experiment [8] has the same target. The experiment can be described thus: qHTS assay to identify small molecule agonists of the thyrotropin-releasing hormone receptor (TRHR) signaling pathway (AID 1346891; calls by dose curve;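 also: HEK293 cells expressing TRHR with calcium dye readout; series mostly up to about 58 µM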). The essentials:
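Agonist-mode calcium mobilisation screen: TRHR-transfected HEK293 cells cultured overnight (18 h), dye-loaded for 2 h at 37 °C, exposed to compounds, and monitored by fluorescence for 3 min.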

Experiment [9] is described as follows: Human pregnane X receptor (PXR) small molecule agonists, qHTS cell viability counter screen (AID 1346977). Also: nearly all actives have a fitted effect of over 50% in size. Also: potency is read from the fitted curve at half-maximal effect. In a few lines: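 Measures live-cell protease fluorescence (CellTiter-Fluor) in PXR-Luc HepG2 cells treated 24hr with compounds at 37C. Cells had 5hr to attach before pin transfer of DMSO solutions.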
The nature of experiment [10]: Caspase-3/7 induction in HepG2 cells by small molecules, qHTS assay (AID 1346978). Also: nearly all actives have a fitted effect of over 15% in size. The essentials: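 Caspase-3/7 induction was measured by Caspase-Glo 3/7 luminescence (30 min, room temperature) after a 17 hr compound exposure of wild-type HepG2 cells seeded at 2,000 per well and pre-incubated 5 hr.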
A short description of experiment [11]: Caspase-3/7 induction in CHO-K1 cells by small molecules, qHTS assay (AID 1346980). Also: nearly all actives have a fitted effect of over 15% in size. The essentials: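 Luminescent Caspase-Glo 3/7 read (30min, room temperature) quantified apoptosis induction. Cells were wild-type CHO-K1, treated with compound for 17hr at 37 C and 5% CO2.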
A short description of experiment [12]: Caspase-3/7 induction in HepG2 cells by small molecules, qHTS cell viability counter screen (AID 1346981). Also: nearly all actives have a fitted effect of over 30% in size. Also: potency is read from the fitted curve at half-maximal effect. In a few lines:
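Steps: seed 2,000 HepG2 cells per well; incubate 5 hr at 37 C; pin-add compounds in DMSO; incubate 16 hr; add CellTiter-Fluor; after 1 hr at 37 C and 5% CO2, read fluorescence.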

Experiment [13] addresses Nuclear receptor subfamily 1 group I member 2 (Homo sapiens) (UniProt O75469). The experiment can be described thus: Human pregnane X receptor (PXR) small molecule agonists, qHTS assay (AID 1346982). Also: nearly all actives have a fitted effect of over 35% in size. Also: potency is read from the fitted curve at half-maximal effect. The essentials: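 Agonist mode qHTS: PXR-Luc HepG2 cells plated 5 hr before DMSO-dissolved compounds were pinned in, cultured 24 hr at 37 C, 5% CO2; ONE-Glo luminescence readout.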

For experiment [14], the target named is Cytochrome P450 2D6 (Homo sapiens) (UniProt P10635). The experiment can be described thus: Cytochrome P450 Family 2 Subfamily D Member 6 (CYP2D6) small molecule antagonists: luciferase reporter qHTS assay (AID 1671196). Also: nearly all actives have a fitted effect of over 50% in size. Also: potency is read from the fitted curve at half-maximal effect. The essentials:
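P450-Glo format: CYP2D6 converts a proluciferin substrate to luciferin in an NADPH-driven reaction lasting 1 h at room temperature. Light output, proportional to CYP2D6 activity, reflects interference by test chemicals.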
Background: In a reporter assay the amount or activity of a reporter protein is the signal.

For experiment [15], the target named is Cytochrome P450 2C19 (Homo sapiens) (UniProt P33261). In words: Cytochrome P450 Family 2 Subfamily C Member 19 (CYP2C19) small molecule antagonists: luciferase reporter qHTS assay (AID 1671197). Also: nearly all actives have a fitted effect of over 65% in size. Also: potency is read from the fitted curve at half-maximal effect. The essentials:
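First, compounds are pinned into enzyme-substrate mix and held 10 min at room temperature. Second, NADPH regeneration solution is added and plates incubate 1 h at 37C. Third, detection reagent is added and luminescence read after 20 min.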

Experiment [16] is described as follows: qHTS assay to identify small molecule antagonists of the progesterone receptor (PR) signaling pathway - cell viability counter screen (AID 1346798). Also: series mostly up to about 92 µM; nearly all actives have a fitted effect of over 50% in size. The essentials:
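Same-well multiplex: after 16 hr at 37C with compound and R5020 stimulation, HEK293T cells carrying a UAS-bla reporter received LiveBLAzer substrate (2 hr RT), then CellTiter-Glo (30 min RT) for luminescent viability.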

Experiment [17] can be described thus: Caspase-3/7 induction in CHO-K1 cells by small molecules, qHTS cell viability counter screen (AID 1346979). Also: nearly all actives have a fitted effect of over 35% in size. Also: potency is read from the fitted curve at half-maximal effect. The essentials:
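In the same wells as the caspase read, viability of compound-treated wild-type CHO-K1 cells was assessed using CellTiter-Fluor, added after 16hr at 37C and measured by fluorescence following 1hr further incubation.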

In experiment [18] the target is Nuclear receptor subfamily 1 group I member 2 (Rattus norvegicus) (UniProt Q9R1A7). In words: Rat pregnane X receptor (rPXR) activation by small molecules, qHTS assay (AID 1346983). Also: nearly all actives have a fitted effect of over 20% in size. As to conditions: rPXR luciferase reporter cells, One-Glo luminescence, 24 h; max activation: stronger effect = higher value. In a few lines:
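Luminescent readout (One-Glo luciferase, 30 min room temperature) followed 24 hr compound treatment at 37 C of rPXR cells plated 2,000 per well and preincubated 5hr; qHTS format with compounds delivered in DMSO.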

Experiment [19] has as its target Nuclear receptor subfamily 1 group I member 2 (Homo sapiens) (UniProt O75469). In words: CYP3A4 induction through human pregnane X receptor (PXR) by small molecules, qHTS assay (AID 1346984). Also: nearly all actives have a fitted effect of over 40% in size. The essentials: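 Steps: seed DPX-2 cells, 5 hr at 37C; pin-transfer compounds; 24 hr at 37C; add Luciferin-IPA (3uM final), 3 hr at 37C; add One-Glo, 30 min RT; read luminescence.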

For experiment [20] the target is unchanged. The experiment can be described thus: Human pregnane X receptor (PXR) activation by small molecules, qHTS assay (AID 1346985). Also: nearly all actives have a fitted effect of over 40% in size. In a few lines: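 DPX-2 cells (HepG2 co-transfected with a PXR response element and a CYP3A4-promoter luciferase construct) were seeded at 2,000 per well, rested 5 hr at 37C, then exposed to DMSO-dissolved compounds for 24 hr. Activation was read as luciferase luminescence.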
% is scaled to controls: 0 for no effect and ±100 for the full control effect.

Chain of Cytochrome P450 2D6 (Homo sapiens) (P10635 whole entry, looked up): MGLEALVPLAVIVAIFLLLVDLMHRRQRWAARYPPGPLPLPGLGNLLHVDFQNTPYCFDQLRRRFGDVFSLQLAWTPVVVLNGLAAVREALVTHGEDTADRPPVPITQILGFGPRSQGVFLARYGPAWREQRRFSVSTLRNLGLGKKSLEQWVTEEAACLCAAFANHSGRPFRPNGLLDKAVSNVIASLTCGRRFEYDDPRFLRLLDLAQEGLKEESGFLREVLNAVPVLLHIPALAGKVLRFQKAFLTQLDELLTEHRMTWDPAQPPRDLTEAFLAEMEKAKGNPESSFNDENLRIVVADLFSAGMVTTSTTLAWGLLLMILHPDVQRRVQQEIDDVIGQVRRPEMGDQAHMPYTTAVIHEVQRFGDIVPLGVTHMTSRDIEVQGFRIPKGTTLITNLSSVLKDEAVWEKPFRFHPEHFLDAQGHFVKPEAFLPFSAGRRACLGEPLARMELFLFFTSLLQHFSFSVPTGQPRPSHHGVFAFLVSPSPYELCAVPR
Chain of Nuclear receptor subfamily 1 group I member 2 (Homo sapiens) (O75469 whole entry, looked up): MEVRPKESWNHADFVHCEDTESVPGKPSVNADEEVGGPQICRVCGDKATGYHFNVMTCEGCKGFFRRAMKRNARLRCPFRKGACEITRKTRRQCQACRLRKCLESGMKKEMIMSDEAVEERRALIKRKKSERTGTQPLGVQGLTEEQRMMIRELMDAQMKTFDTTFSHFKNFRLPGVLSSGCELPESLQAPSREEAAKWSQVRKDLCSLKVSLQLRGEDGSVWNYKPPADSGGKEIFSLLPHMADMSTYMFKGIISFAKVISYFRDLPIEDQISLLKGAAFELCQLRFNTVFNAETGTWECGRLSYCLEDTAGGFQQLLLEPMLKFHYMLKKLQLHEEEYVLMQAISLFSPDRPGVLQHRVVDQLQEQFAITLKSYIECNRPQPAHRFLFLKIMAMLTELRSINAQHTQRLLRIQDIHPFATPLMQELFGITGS
Chain of Progesterone receptor (Homo sapiens) (P06401 whole entry, looked up): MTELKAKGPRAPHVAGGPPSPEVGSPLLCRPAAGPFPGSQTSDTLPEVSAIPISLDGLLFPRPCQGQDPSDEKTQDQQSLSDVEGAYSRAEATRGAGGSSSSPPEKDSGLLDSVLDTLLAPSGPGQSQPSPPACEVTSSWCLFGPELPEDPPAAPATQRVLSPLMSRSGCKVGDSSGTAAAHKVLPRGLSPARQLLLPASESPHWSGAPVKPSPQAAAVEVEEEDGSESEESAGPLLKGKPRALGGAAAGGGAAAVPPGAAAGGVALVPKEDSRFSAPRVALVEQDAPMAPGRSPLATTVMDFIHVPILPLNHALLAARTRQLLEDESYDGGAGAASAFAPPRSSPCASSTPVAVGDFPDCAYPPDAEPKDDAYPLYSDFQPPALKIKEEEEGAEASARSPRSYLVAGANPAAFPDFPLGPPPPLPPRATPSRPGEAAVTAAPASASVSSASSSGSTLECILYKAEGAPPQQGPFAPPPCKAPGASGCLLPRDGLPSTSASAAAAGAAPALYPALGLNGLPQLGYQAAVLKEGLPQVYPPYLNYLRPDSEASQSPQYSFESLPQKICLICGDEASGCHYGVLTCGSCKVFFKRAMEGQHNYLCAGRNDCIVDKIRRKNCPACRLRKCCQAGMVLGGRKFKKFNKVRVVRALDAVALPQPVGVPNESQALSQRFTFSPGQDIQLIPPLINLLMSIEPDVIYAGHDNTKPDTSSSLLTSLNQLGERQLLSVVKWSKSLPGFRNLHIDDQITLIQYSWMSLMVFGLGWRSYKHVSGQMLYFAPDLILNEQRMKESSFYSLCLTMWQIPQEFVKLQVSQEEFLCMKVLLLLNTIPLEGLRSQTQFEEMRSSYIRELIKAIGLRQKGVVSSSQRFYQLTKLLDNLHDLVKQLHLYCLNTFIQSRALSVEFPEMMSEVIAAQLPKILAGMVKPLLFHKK
Chain of Cytochrome P450 2C19 (Homo sapiens) (P33261 whole entry, looked up): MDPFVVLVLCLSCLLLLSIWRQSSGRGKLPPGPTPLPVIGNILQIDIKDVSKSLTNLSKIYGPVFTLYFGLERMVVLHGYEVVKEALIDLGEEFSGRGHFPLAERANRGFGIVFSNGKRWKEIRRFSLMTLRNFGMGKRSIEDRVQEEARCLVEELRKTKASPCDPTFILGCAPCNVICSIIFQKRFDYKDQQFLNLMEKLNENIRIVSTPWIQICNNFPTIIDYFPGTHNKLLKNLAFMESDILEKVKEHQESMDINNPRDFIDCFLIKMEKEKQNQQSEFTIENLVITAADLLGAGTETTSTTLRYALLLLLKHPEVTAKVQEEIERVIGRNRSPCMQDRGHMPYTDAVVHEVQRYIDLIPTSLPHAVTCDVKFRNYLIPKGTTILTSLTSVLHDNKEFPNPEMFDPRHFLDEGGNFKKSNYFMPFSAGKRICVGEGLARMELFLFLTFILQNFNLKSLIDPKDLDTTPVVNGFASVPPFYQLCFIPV
Chain of Thyrotropin-releasing hormone receptor (Homo sapiens) (P34981 whole entry, looked up): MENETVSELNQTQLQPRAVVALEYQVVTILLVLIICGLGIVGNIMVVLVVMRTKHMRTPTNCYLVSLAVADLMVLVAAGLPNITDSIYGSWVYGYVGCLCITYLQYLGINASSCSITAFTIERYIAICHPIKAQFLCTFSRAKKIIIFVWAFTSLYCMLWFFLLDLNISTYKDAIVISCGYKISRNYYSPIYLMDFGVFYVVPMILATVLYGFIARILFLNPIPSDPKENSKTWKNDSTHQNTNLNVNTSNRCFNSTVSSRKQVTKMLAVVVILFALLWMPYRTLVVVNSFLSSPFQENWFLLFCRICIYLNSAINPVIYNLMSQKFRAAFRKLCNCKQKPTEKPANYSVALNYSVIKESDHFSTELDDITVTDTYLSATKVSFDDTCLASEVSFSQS
Chain of Nuclear receptor subfamily 1 group I member 2 (Rattus norvegicus) (Q9R1A7 whole entry, looked up): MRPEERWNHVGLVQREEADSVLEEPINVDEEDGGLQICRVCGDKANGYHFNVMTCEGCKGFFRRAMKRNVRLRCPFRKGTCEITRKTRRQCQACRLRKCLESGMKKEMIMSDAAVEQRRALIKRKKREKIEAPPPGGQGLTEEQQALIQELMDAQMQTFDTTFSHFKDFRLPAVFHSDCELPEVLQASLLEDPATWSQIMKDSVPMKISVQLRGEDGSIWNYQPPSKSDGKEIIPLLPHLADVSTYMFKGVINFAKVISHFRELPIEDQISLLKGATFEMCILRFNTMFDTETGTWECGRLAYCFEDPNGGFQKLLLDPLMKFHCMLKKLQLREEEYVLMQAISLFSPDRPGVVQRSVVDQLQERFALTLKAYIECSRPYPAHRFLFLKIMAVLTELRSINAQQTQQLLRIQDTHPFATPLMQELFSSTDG

For `O=c1[nH]cc(F)c(=O)[nH]1`, the Potency entry in experiment [1], in experiment [2], in [4], in [5], in experiment [7] and in [8] was “inactive” each time. In addition, the Potency result in experiment [9], in experiment [10], in experiment [11] and in experiment [12] was “inactive” each time. The Potency in experiment [3] was 28.3 µM (active) and inactive; in [13], 31.8 µM (active) and 24.9 µM (active) and inactive; in experiment [14], “inactive and 34.7 µM (active)”; in experiment [15], 20.8 µM (active) and inactive. Besides, the outcome in [6] was inactive.
For `Nc1ccc(S(N)(=O)=O)cc1`, the Potency result in experiment [1], in experiment [16], in experiment [3], in experiment [4], in [5] and in experiment [7] was “inactive” throughout. Further, the Potency entry in experiment [8], in experiment [9], in experiment [10], in [11] and in experiment [12] was “inactive” throughout. Moreover, in experiment [6], the outcome was inactive. In experiment [17], the Potency was 48.8 µM (active) and inactive.
Take `O=c1[nH]cnc2c1ncn2[C@H]1CC[C@@H](CO)O1`: the Potency result in experiment [1], in experiment [2], in [16], in experiment [3], in [4] and in [5] was “inactive” in each case. The Potency entry in experiment [9], in experiment [10], in experiment [17], in [11], in experiment [12] and in experiment [13] was “inactive” throughout. Besides, the Potency entry in [19], in experiment [14] and in experiment [15] was “inactive” in each case. Also, the result in experiment [6] and in experiment [20] was inactive. Besides, the max activation in [18] was 0.0547% (inactive).
Turning to `CCOc1ccc(NC(C)=O)cc1`, the Potency entry in experiment [1], in experiment [2], in [16], in [3], in experiment [4] and in [5] was “inactive” throughout. The Potency entry in experiment [7], in experiment [8], in [9], in experiment [10], in experiment [11] and in [12] was “inactive” in each case. Besides, the Potency result in [14] was “inactive”. In experiment [6], the molecule was classed as inactive.
Turning to `O=S1(=O)OC(c2ccc(O)cc2)(c2ccc(O)cc2)c2ccccc21`, the Potency result in experiment [1], in experiment [2], in experiment [16], in experiment [3], in experiment [4] and in [5] was “inactive” each time. Moreover, the Potency result in [7], in [8], in experiment [10], in [11], in experiment [19] and in [14] was “inactive” throughout. In addition, the molecule was classed as inactive in [6] and in experiment [20]. For the same molecule, the Potency in experiment [9] was 24.3 µM (active) and 30.6 µM (active) and 9.44 µM (active); in experiment [17], 30.6 µM (active) and 13.3 µM (active); in experiment [12], 34.4 µM (active) and 48.6 µM (active) and 15 µM (active); in [15], “inactive and 50.2 µM (active)”. Besides, in [18], the max activation is 1.08% (inactive).
Consider `COc1ccc(CN(CCN(C)C)c2ccccn2)cc1`, for which the Potency result in experiment [1], in experiment [2], in experiment [16], in [4], in experiment [5] and in [7] was “inactive” in each case. Also, the Potency result in experiment [8], in experiment [9], in experiment [10], in [11], in experiment [12] and in experiment [13] was “inactive” in each case. For the same molecule, the Potency in [3] is 42.8 µM (active) and 28.2 µM (active) and inactive; in [15] it was 9.94 µM (active) and 32.8 µM (active) and 21.9 µM (active). Also, the result in experiment [6] was inactive.
Regarding `CC(C)NCC(O)c1ccc(O)c(O)c1` (stereo not drawn), the Potency entry in experiment [1], in experiment [2], in [16], in [3], in experiment [4] and in [5] was “inactive” in each case. For the same molecule, the Potency entry in [7], in [8], in experiment [9], in [10], in [17] and in experiment [11] was “inactive” throughout. Moreover, the Potency entry in [12] was “inactive”. In experiment [6], the outcome was inactive.
